Hits are enriched below; roughly 6% of the tested compounds scored in any of these assays.
D3 ag: agonists of human D3 dopamine receptor | P35462 | D3R DiscoveRx beta-arrestin cells, luminescence, 90 min | max activation, % | 410,000 tested, 0.58% active | AID 652048; in the data active means max activation above about 30%
Target sequence (P35462 whole entry, looked up): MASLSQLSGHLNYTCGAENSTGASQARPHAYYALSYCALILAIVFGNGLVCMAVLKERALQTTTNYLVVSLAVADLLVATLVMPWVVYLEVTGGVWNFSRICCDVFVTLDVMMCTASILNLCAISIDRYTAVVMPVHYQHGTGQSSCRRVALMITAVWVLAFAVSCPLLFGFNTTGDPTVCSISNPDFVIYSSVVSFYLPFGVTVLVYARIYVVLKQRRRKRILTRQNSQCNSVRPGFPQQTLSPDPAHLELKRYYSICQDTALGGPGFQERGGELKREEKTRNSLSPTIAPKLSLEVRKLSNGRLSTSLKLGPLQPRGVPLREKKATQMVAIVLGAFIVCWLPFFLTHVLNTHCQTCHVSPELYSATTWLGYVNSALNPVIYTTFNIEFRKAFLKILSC
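Agonist mode: compounds and dopamine controls were applied to plated cells for 90 min at 37 degrees C after an overnight attachment at 1500 cells/well. Luminescent read-out followed 30 - 60 minutes at room temperature with DiscoveRx detection reagent.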
D1 potentiator: potentiators of human D1 dopamine receptor. P21728. HEK293 TREx D1 cells, calcium flux, dopamine EC20 potentiation. potentiation, % at 10 µM. 360,000 tested, 0.036% active. AID 504651; in the data active means potentiation above about 30%
D1 antag: blocks dopamine activation of the human D1 receptor; P21728; HEK293 TREx D1 cells, calcium flux, dopamine EC80; stronger effect = lower value; activity change, negative = inhibition, % at 10 µM; 360,000 tested, 3.2% active; AID 504652; in the data active means activity change below about -30%
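After overnight tetracycline induction at 30 C, force-coupled D1 HEK293 cells took up a no-wash calcium dye at room temperature. Compounds were added and monitored 180 s, and the response to EC80 dopamine was then recorded.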
D1 ag: agonists of human D1 dopamine receptor; P21728; HEK293 T-REx D1 cells, calcium flux, agonist mode; activation, % at 2 µM; 360,000 tested, 1% active; AID 504660; in the data active means activation above about 30%
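Agonism was scored from calcium flux recorded over 180 s (1 read/s) after pintool compound addition, following a 10-cycle baseline. Cells were inducible force-coupled HEK293 TREx D1, plated overnight at 30 C and loaded with no-wash calcium dye.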
D3 antag: antagonists of human D3 dopamine receptor; P35462; D3R cells, DiscoveRx beta-arrestin luminescence, antagonist mode; stronger effect = lower value; max response, negative = inhibition, %; 360,000 tested, 2.5% active; in the data active means max response below about -50%; inconclusive means no clear call, values can overlap the other calls
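Cells expressing the human receptor were seeded at 1500 cells/well, incubated overnight at 37 degrees C in 5% CO2, then exposed to library compounds with dopamine controls for 90 minutes at 37 degrees C before luminescent detection.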
Large screens that a line does not name were inactive; ! = a repeat was not active.

CC1=NC(=O)C(N=Nc2cccc(C(=O)O)c2)N1c1ccccc1 (stereo not drawn)	D3 antag inconclusive
CCOC(=O)c1cc(-c2ccccc2)n(CCCC(=O)Nc2cc(C)ccc2OC)c1C	none (no result: D3 antag)
COc1ccc(NCc2cccn2-c2nnc(N3CCCCC3)s2)cc1OC	none (no result: D3 antag)
CCn1c(C)nc2cc(C(=O)NNC(=O)c3ccc(C)cc3)ccc21	none
CCOc1ccc(NC(=O)NC23CC4CC(CC(C4)C2)C3)cc1	D1 antag -31
C[C@H](CO)N1C[C@H](C)[C@@H](CN(C)C(=O)Nc2ccc(C(F)(F)F)cc2)Oc2c(cccc2N(C)C)C1=O	D3 antag -130.1 (no result: D1 potentiator, D1 antag, D1 ag)
CCOC(=O)c1oc2ccc(S(=O)(=O)n3nc(-c4ccccc4)cc3N)cc2c1C	D1 antag -34.0
COc1ccc(C2CCCN2C(=S)Nc2cccc(C)c2)cc1OC (stereo not drawn)	D1 antag -59
Cc1c(-c2ccccc2)nc2ccccc2c1C(=O)Oc1ccc([N+](=O)[O-])cc1	D1 antag -33
COc1ccccc1CCC(=O)OCC(=O)c1c(N)n(CC(C)C)c(=O)n(C)c1=O	D3 ag 31
COc1cccc(C2=NN(S(C)(=O)=O)C(c3cn(-c4ccccc4)nc3-c3cccs3)C2)c1 (stereo not drawn)	D1 antag -39 (no result: D3 antag)
COC(=O)c1ccccc1NC(=O)C1CCCN(C(=O)c2cnn(-c3ccc(F)cc3)c2-n2cccc2)C1 (stereo not drawn)	none (no result: D3 antag)
COc1ccc(-c2cc(C)nc3c(-c4ccc(OC)c(OC)c4)c(C)nn23)cc1	none (no result: D3 antag)
CCc1cc(C(=O)NNC(=S)Nc2ccccc2C)cs1	D3 antag -97
CSc1ncnc2c1ncn2CCCN1CCN(Cc2cccc3ccccc23)CC1	D3 antag -60 (no result: D1 potentiator, D1 antag, D1 ag)
C[S+](C)CCC(N)C(=O)O (stereo not drawn)	none (no result: D1 potentiator, D1 antag, D1 ag, D3 antag)
Cc1cccc(NC(=O)C(=O)NCC(c2cccnc2)N2CCc3ccccc3C2)c1C (stereo not drawn)	none (no result: D3 antag)
Cc1ccccc1Nc1nnc(SCC(=O)NCc2cccs2)s1	D1 antag -41
CCOc1ccc(NC(=O)Cn2ccn(-c3ccc(F)c(F)c3)c(=O)c2=O)cc1	none (no result: D3 antag)
CC(C)(C)OC(=O)N1CCC(c2nnc(SCc3cccc(Cl)c3)o2)CC1	none (no result: D3 antag)
O=C(CN(Cc1ccccc1)S(=O)(=O)c1cccc(C(F)(F)F)c1)NC1CCCCC1	D1 antag -31
Cn1cc(Br)c(C(=O)N/N=C/c2cccc(OC3CSC3)c2)n1	D1 antag -30
CCOc1cc(CC(=O)N[C@@H](CC(C)C)c2ccccc2N2CCCCC2)ccc1C(=O)O	D3 ag 96!
Fc1ccccc1N1CCN(C(c2cccs2)c2nnnn2CCc2ccccc2)CC1 (stereo not drawn)	none
CC(C)(C)c1ccc(CN2C3=NCCCN3c3ccccc32)cc1	D3 antag -63
Cc1ccc(NC(=O)c2ccc(OC(=O)c3ccco3)cc2)cc1	none
COCC1CCN(Cc2cn(Cc3ccccc3)nc2-c2cc3ccccc3o2)CC1	D1 ag 39
CC(COc1ccccc1)NN (stereo not drawn)	D3 ag 67 (no result: D1 potentiator, D1 antag, D1 ag, D3 antag)
CN(Cc1ccccc1)c1cc2c(c3c1ccn3C)C1CCC2C1 (stereo not drawn)	none (no result: D1 potentiator, D1 antag, D1 ag)
CCc1ccccc1NC(=O)NC1CC2CCC(C1)N2Cc1ccco1 (stereo not drawn)	D3 antag inconclusive
CCOC(=O)c1oc2ccc(CNC3CCCCC3)c(Cl)c2c1C	D3 antag -86.4
CN(C)S(=O)(=O)c1ccc(NC(=O)CN2CCN(c3ccccn3)CC2)cc1	D3 ag 66
COc1ccc2c(c1)CC(N1CCN(C)CC1)c1cc(OC)ccc1S2 (stereo not drawn)	D3 antag -94.3 (no result: D1 potentiator, D1 antag, D1 ag)
COc1cc(/C(C)=N/NC(=O)c2nnn(-c3nonc3N)c2-c2cccs2)ccc1O	none
O=C(NCc1ccccc1)C(=O)NCC(c1ccco1)N1CCOCC1 (stereo not drawn)	none
COC(=O)c1c(-c2ccc(OC)cc2)sc2cc3c(cc12)OCO3	none (no result: D1 antag)
CCN(CC)CCOC(=O)c1ccc(Cl)cc1	D3 antag -83.1
COC(=O)c1sccc1S(=O)(=O)N(CC(=O)NCc1ccc(F)cc1)c1ccc(C)c(C)c1	none (no result: D3 antag)
Cc1ccc(NC(=O)C2CCCN(c3ncnc4onc(C)c34)C2)cc1Cl (stereo not drawn)	none (no result: D3 antag)
CC(=Nc1ccc(Br)cc1)c1sc2ccccc2c1O	D1 ag 62.3
Cc1[nH]nc(Nc2ccc(Br)cc2)c1[N+](=O)[O-]	D1 antag -35.8
CCN(CC)CCNC(=O)Nc1ccc2c(c1)N(Cc1ccccc1)C(=O)c1ccccc1S2	none (no result: D3 antag)
